Source: PubChem (several laboratories)
proKLK7 act: activators of human kallikrein-7 zymogen; P49862; purified proKLK7, EDANS-DABCYL substrate fluorescence; 100% is mature enzyme control, 0% vehicle; activation, % at 7 µM; hit rate 0.9% among 370,000; AID 652039;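 active = activation above the mean of all tested compounds plus 3 SD, computed per campaign excluding outliers beyond control limits, cut at about 13% in these data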
sPLA2-III inh: Inhibits HGIII-sPLA2 liposome hydrolysis, primary screen; Q9NZ20; QFRET BODIPY PC-A2 liposome hydrolysis, fluorescence; inhibition, % at 12.2 µM; hit rate 0.56% among 370,000;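 active = inhibition above mean plus 3 SD of compounds lying within the high and low control bounds, cut at about 19% in these data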;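 also: 0% = median of test compound wells and 100% = no enzyme DMSO wells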
ADAM10 inh: ADAM10 inhibition, QFRET primary screen | hit rate 0.62% among 370,000 | recombinant ADAM10, EDANS/DABCYL FRET peptide cleavage, 3 h | inhibition, % at 7 µM | O14672;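 active = inhibition above a per-campaign cutoff equal to the mean of compounds falling between control-based bounds plus 3 SD, cut at about 20% in these data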;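 also: 0% = DMSO wells while the 100% control is not disclosed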
ADAM17 inh: inhibits human ADAM17; inhibition, % at 6.95 µM; hit rate 0.83% among 370,000; recombinant ADAM17, EDANS/DABCYL FRET peptide cleavage; P78536; AID 720648;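 active = inhibition above the mean of compounds lying between control limits plus 3 SD, set per campaign, cut at about 8.5% in these data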;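 also: 0% = DMSO-only wells as the low control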
NRP1-CendR mod: NRP-1/CendR interaction modulation | O14786 | FAM-RPARPAR peptide binding to NRP-1, fluorescence polarization | inhibition, % at 25 µM | hit rate 0.85% among 360,000 | AID 602438;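 active = inhibition or corrected inhibition above about 18%, plus a signal ratio from 0.5 to 1.5, limit read from the data, passing the limit was not always enough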
ADAM10 ctr: ADAM10 inhibition, counter-screen for ADAM17 exosite hits. shares compounds with ADAM17 inh. recombinant ADAM10, EDANS/DABCYL FRET peptide cleavage, 3 h. inhibition, % at 6.95 µM. hit rate 47% among 2,900;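 active = mean inhibition over the triplicate runs exceeds the activity threshold set in the earlier primary screen, cut at about 20% in these data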;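 also: 0% = DMSO wells and 100% = marimastat wells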
ADAM17 confirm: human ADAM17 inhibition, confirmation; recombinant ADAM17, EDANS/DABCYL QFRET peptide cleavage; AID 743257; shares compounds with ADAM17 inh; hit rate 65% among 2,900; inhibition, % at 6.95 µM;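 active = mean inhibition across replicates above the hit cutoff set in the primary screen, cut at about 8.5% in these data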;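 also: 0% = DMSO wells and 100% = marimastat wells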
Starred values were filed as active, the others as inactive; i = inactive; / = no result given. Most compounds without a hit are left out; they make up all but 3.4% or so of the library.

SMILES	proKLK7 act	sPLA2-III inh	ADAM10 inh	ADAM17 inh	NRP1-CendR mod	ADAM10 ctr	ADAM17 confirm
C/C(=N\OCc1nc2ccccc2c(=O)n1/N=C/c1cc([N+](=O)[O-])ccc1O)c1ccccc1	0	-8	-3	-2	-16	/	/
c1ccc(OCc2nnc(SCc3nc4ccccc4[nH]3)n2-c2ccccc2)cc1	1	2	-12	-3	/	/	/
C=CCN1C(C(=O)OC)CN(Cc2cn(Cc3ccc(OC)cc3)nn2)CCS1(=O)=O (centres undefined)	0	8	-5	-2	/	/	/
CC1(c2nnnn2Cc2ccccc2)CCCC(=O)N1Cc1cccs1 (centres undefined)	0	-1	4	-4	/	/	/
COc1ccc(C2OC(CCc3ccccc3)CC3=C2C(=O)OC(C)(C)O3)cc1 (centres undefined)	1	6	6	8.7*	2	8	6
COC(=O)C/C=C/[C@H](C)[C@@H](NC(=O)C(F)(F)F)c1ccccc1Br	0	-2	-2	-4	/	/	/
Cc1cc(C)cc(N(CC(=O)NC2CCC(C)CC2)S(=O)(=O)c2ccc(C)c(C)c2)c1 (centres undefined)	0	3	-4	-3	/	/	/
CCCCCCCCn1cnc2c(N)c(C)c(C)cc21	1	0	7	8.8*	-7	19	9.0*
O=C(N/N=C/c1cccnc1)C1CCCN(S(=O)(=O)c2ccccc2)C1 (centres undefined)	0	-8	6	9.2*	13	8	7
O=C(NC1CCCCN(Cc2ccc(Cl)cc2)C1=O)c1ccc(F)cc1 (centres undefined)	0	1	0	-1	/	/	/
O=c1[nH]c(=S)n(-c2ccc(Br)cc2)c2ncccc12	0	9	6	11*	2	20	11*
CCCCOCC1CN(CCCC)S(=O)(=O)c2c(cccc2N2CCCC2)O1 (centres undefined)	0	4	-11	-2	/	/	/
C#CCNC(=O)C[C@H]1C[C@@]2(C(=O)OC)C(=C[C@H](C(C)C)O[C@@H]2C2CC2)N(Cc2cccc3ccccc23)C1=O	-1	-9	10	8.9*	/	6	8
CCOC(=O)c1ccc(NC(=O)Oc2ccccc2)cc1	0	0	5	0	-6	/	/
O=C(O)c1ccc2c(c1)N(Cc1cccc(F)c1)C(=O)CS2	-1	-4	15	8.9*	-14	4	3
COc1ccccc1CN1C(=O)CNC1=S	/	/	/	/	-1	/	/
O=C1C(=O)N(Cc2ccc(-c3ccc(F)nc3)cc2)c2ccc(OC(F)(F)F)cc21	/	15	-4	-1	/	/	/
COc1cc(C)c2c(c1C=O)Oc1c(c(C)c(O)c3c1C(O)OC3=O)OC2=O (centres undefined)	1	17	6	39*	-88	6	6
CCOc1ccc(CCN2C(=S)N([C@@H](CC(C)C)CN3CCCC3CN3C(=S)NC[C@@H]3CC(C)C)C[C@@H]2Cc2ccc(O)cc2)cc1 (some centres undefined)	0	-43	1	-1	-5	/	/
Cc1ccc(NC(=O)NNC(=O)c2cc3ccccc3cc2O)c(C)c1	-2	16	-3	0	2	/	/
Nc1ccc(C(=O)C(=O)c2ccc(N)cc2)cc1	0	4	14	7	2	/	/
Cc1ccc(S(=O)(=O)N(C(=O)c2ccncc2)c2ccc(OC(=O)c3ccncc3)c3ccccc23)cc1	1	-16	2	8.9*	3	37*	19*
COc1cc(/C=N/n2c(-c3ccc4c(c3)NC(=O)CO4)csc2=Nc2cccc(C)c2)ccc1O	-3	3	16	9.3*	-8	-17	9.8*
CCN(CC)c1ccc(S(=O)(=O)N2CCOCC2)cc1NC(=O)COC(=O)/C=C/c1ccccc1	0	-16	11	8.8*	-6	14	11*
CCCCCCC12C(=Cc3cc4c(cc31)OCCO4)c1cc(OC)c(OC)cc1C(CC(=O)O)N2C(=O)OC (centres undefined)	1	-25	i	-381	/	/	/
O=C(O)CNC(=O)C1(NC(=O)OCc2ccccc2)CCCC1	0	7	6	8.7*	-5	1	3
CCc1cc2c(nc1CC)CCCN2S(=O)(=O)c1ccc(OC)cc1	0	-1	5	11*	/	2	6
